SMILES strings stand for the structures. Records with an inconclusive call do not appear. The source made the active and inactive calls. The calls were made as follows: active = hit-call score of the fitted dose curve at least 0.9, where 1 is the maximum; inconclusive = response in the unintended direction; inactive = score below 0.9.

26 molecules from PubChem BioAssay (EPA / NIEHS) can be followed below.

Chain of Estrogen receptor (Homo sapiens) (P03372 whole entry, looked up): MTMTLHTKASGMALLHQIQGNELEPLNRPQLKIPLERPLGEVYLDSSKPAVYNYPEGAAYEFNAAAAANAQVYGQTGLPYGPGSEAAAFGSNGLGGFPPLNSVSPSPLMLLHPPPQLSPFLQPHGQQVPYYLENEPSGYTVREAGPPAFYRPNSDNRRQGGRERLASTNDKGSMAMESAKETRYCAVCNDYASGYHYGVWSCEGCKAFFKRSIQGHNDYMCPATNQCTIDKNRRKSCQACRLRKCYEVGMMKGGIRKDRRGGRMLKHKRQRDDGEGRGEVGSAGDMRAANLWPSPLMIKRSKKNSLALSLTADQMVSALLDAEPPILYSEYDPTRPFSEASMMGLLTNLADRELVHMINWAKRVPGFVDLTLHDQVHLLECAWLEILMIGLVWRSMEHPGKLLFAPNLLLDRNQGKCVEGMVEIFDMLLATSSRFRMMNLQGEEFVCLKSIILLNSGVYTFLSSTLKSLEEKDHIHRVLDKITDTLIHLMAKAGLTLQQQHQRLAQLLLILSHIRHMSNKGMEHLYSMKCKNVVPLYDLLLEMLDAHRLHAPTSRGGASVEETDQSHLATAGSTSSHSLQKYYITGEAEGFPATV

The first assay concerns the target Estrogen receptor (Homo sapiens) (UniProt P03372). In words: CCTE_Deisenroth_AIME_384WELL_LUC_Active: CCTE's 384-well Estrogen Receptor Transactivation Assay with AIME metabolic competence (ERTA luciferase; metabolism positive), Deisenroth Lab (AID 2284030). In short, it runs like this:
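Readout: bioluminescent luciferase induction in VM7Luc4E2 cells 24 hour after receiving medium from a 2 h rat hepatic S9 (induced, alginate microsphere) metabolism step. Concentrations 0.002 - 200 uM; activity scaled to 17beta-estradiol positive control.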
Broadly, the AC50 is the concentration at which the activity in the assay is half-maximal. Consider `Nc1ccc2ccccc2c1`, for which the AC50 is 13.8 µM (active).
As for `CCOC(=O)c1ccccc1C(=O)OCC`, the call was inactive.
As to `O=C(O)CF`, the call was inactive.
Turning to `CCCCc1ccc(O)cc1`, the half-maximal activity concentration (AC50) is 26.1 µM (active).
As for `O=c1ssc(Cl)c1Cl`, the molecule was classed as inactive.
Still for that read-out and setting: as for `COC(N)=O`, the entry is “inactive”; as for `Nc1cc2c3c(c1)C(c1ccccc1)=N[C@@H](NC(=O)c1cccnc1)C(=O)N3CC2`, “inactive”.
On to `CC(Cl)(Cl)C(=O)O`, for which the outcome was inactive.
On to `c1ccc(OP(Oc2ccccc2)Oc2ccccc2)cc1`, for which the AC50 was 76.8 µM (active).
`CCCCN(CC)C(=O)SCCC`: the outcome was inactive.
As for `CCCN(CCC)c1c([N+](=O)[O-])cc(C(C)C)cc1[N+](=O)[O-]`, the AC50 was 13.3 µM (active).
As to `CCC(C)(C)c1ccc(O)cc1`, the AC50 is 7.31 µM (active).
For `CCOP(=S)(Oc1ccc([N+](=O)[O-])cc1)c1ccccc1` (centres undefined), the AC50 is 19.6 µM (active).
With `[N-]=[N+]=[N-]`, the call was inactive.
Consider `OCC1CO1` (centres undefined), for which the result was inactive.
The same measure, in the same setting: as for `CC(C)(C)OOC(C)(C)C`, the entry is “inactive”.
For the molecule `c1ccc2c(c1)Nc1ccccc1S2`, the AC50 is 41.3 µM (active).
For `CCCCc1ccccc1`, the call was inactive.
The same measure, in the same setting: as for `CCCCN(CCCC)SN(C)C(=O)Oc1cccc2c1OC(C)(C)C2`, the entry is “inactive”; as for `CCN(CC)c1ccccc1`, “inactive”.
As for `O=[N+]([O-])c1ccccc1`, the call was inactive.
The same measure, in the same setting: as for `CCCCN(CCCC)N=O`, the entry is “inactive”.
`CCCCOCC1CO1` (centres undefined): the AC50 is 77.3 µM (active).
Still for that read-out and setting: as for `CCCCC(CC)COP(=O)(Oc1ccccc1)Oc1ccccc1` (centres undefined), the figure is 34.1 µM (active).
Take `ClC(Cl)c1ccccc1`: the molecule was called inactive.
Same read-out and setting: as for `Nc1ccc(Cl)cc1`, the entry is “inactive”.

System in the next assay: not listed separately
The assay can be described thus: CCTE_Deisenroth_AIME_384WELL_CTox_Active: Cytotoxicity Assessment (CTOX) in CCTE's 384-well Estrogen Receptor Transactivation Assay with AIME metabolic competence (metabolism positive), Deisenroth Lab (AID 2284037).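 Also: chemicals first conditioned 2 h by alginate-bound induced rat liver S9 before cells; activity means signal loss indicating cell death.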 The essentials:
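VM7Luc4E2 breast cells received medium pre-incubated 2 h with chemical over alginate microspheres holding induced male Sprague Dawley rat liver S9; viability read 24 h later by protease-substrate fluorescence. Loss of signal, bidirectional fit, 0.002–200 uM.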
As for `Nc1ccc2ccccc2c1`, the outcome was inactive.
`CCOC(=O)c1ccccc1C(=O)OCC`: the outcome was inactive.
For the molecule `CCCCc1ccc(O)cc1`, the AC50 is 158 µM (active).
`Nc1cc2c3c(c1)C(c1ccccc1)=N[C@@H](NC(=O)c1cccnc1)C(=O)N3CC2`: the outcome was inactive.
Consider `c1ccc(OP(Oc2ccccc2)Oc2ccccc2)cc1`, for which the call was inactive.
Consider `CCCCN(CC)C(=O)SCCC`, for which the molecule was classed as inactive.
In the case of `OCC1CO1` (centres undefined), the result was inactive.
As for `CC(C)(C)OOC(C)(C)C`, the outcome was inactive.
For `c1ccc2c(c1)Nc1ccccc1S2`, the molecule was classed as inactive.
For the molecule `CCCCc1ccccc1`, the molecule was classed as inactive.
Turning to `CCCCN(CCCC)SN(C)C(=O)Oc1cccc2c1OC(C)(C)C2`, the molecule was called inactive.
The same measure, in the same setting: under `CCN(CC)c1ccccc1` stands “inactive”.
Still for that read-out and setting: as for `O=[N+]([O-])c1ccccc1`, the entry is “inactive”.
The same measure, in the same setting: as for `CCCCN(CCCC)N=O`, the entry is “inactive”; as for `CCCCOCC1CO1` (centres undefined), “inactive”.
Consider `CCCCC(CC)COP(=O)(Oc1ccccc1)Oc1ccccc1` (centres undefined), for which the molecule was called inactive.
Still for that read-out and setting: as for `ClC(Cl)c1ccccc1`, the entry is “inactive”; as for `Nc1ccc(Cl)cc1`, “inactive”.
